Reference: PubChem BioAssay (EPA / NIEHS)
Values joined by “and” are separate entries in the source; they are usually repeats but may differ in a detail not shown here. Equal values may be shown once. The source holds several records for some structures; these can differ, active in one and inactive in another. Active and inactive are the calls of the source. How the source made its calls: active means hit-call score of the fitted dose curve at least 0.9, where 1 is the maximum; inactive means score below 0.9.

These compounds were tested on UDP glucuronosyltransferase (UGT1A6), UGT1A6 (gene 54578) (assay: LTEA_HepaRG_UGT1A6: Life Technologies and Expression Analysis (LTEA) Assay for UDP glucuronosyltransferase (UGT1A6) using HepaRG (AID 2283539)). Settings: mRNA level, 48 h; actives raise or lower the signal.
Method: LTEA_HepaRG is a cell based, multiplexed-readout assay that uses HepaRG, a human liver cell line, with measurements taken at 48 hours after chemical dosing on a 96-well plate.LTEA_HepaRG_UGT1A6 is one of 102 assay component(s) measured in the LTEA HepaRG cell culture assay. It is a marker of NR mediated metabolism.Data from the assay component LTEA_HepaRG_UGT1A6 was analyzed into 1 endpoint. This assay endpoint, LTEA_HepaRG_UGT1A6, was analyzed with bidirectional fitting relative to DMSO as the negative control and baseline of activity. Using a type of inducible reporter, measures of mRNA induction for gain or loss-of-signal activity can be used to understand regulation of transcription factor activity. To generalize the intended target to other relatable targets, this assay endpoint is annotated to the transferase intended target family, where the subfamily is glucuronosyltransferase.
A total of 1060 chemcials from the ToxCast library were tested in eight-point concentration-response experiments. Cell culture and cytotoxicity assays were conducted at Thermo Fisher Scientific's Custom Services facility (Madison, WI). A single lot of human HepaRG cells (Thermo Fisher Scientific, Frederick, MD) was used for the cell culture experiments. 96-well format collagen type I coated plates of human HepaRG cells were prepared using established methods. Briefly, cryopreserved HepaRG cells were thawed, plated at a density of approximately 100,000 cells/well in HepaRG Thaw, Plate, and General Purpose media (HPRG770, Thermo Fisher Scientific), and incubated for 48 hours. 0.5% DMSO was selected as vehicle control to balance the requisite need of DMSO in HepaRG cultures to maintain differentiation (for example, baseline metabolism, proportions of hepatocytes vs. cholangiocytes), while enabling further hepatic receptor pathway activation (for example, PXR and CAR) in response to chemical exposure. 48 hours after plating, the culture medium was replaced with HepaRG Serum-Free Incudtion Media. Cells were exposed to each test chemical in duplicate and maintained in CO2 incubators for another 48 hours. Chemical plates were thawed to room temperature and 200x concentrations of treatment groups were prepared. 8-point conentration-reponse curves were made with the highest exposure at 100 uM, followed by half-log dilutions, all in 0.5% DMSO. Each test plate contained variouse controls, induction positive controls (1mM phenobarbital), cytotoxicity positive controls ([…] aflatoxin B1), vehicle controls (0.5% DMSO), and total lysis controls (0.5% DMSO). Cell morphology images were taken using an Essen IncuCyte FLR automated microscope, with six 96-well plates imaged in about 24 minutes. Images were captured and exported and JPEG files. Spent culture media was transfered to black-well plates for the LDH assay, and remaining media was sorted at -80 C for later use. Cells were treated with RLT buffer and frozen until shipped for gene expression analysis. Total RNA was isolated from the cell suspension in 75 uL of Buffer RLT (Qiagen, Germantown, MD 20874) by Quintiles/Expression Analysis (Durham, NC) using a custom isolation procedure. Total RNA from each plate well was transferred to a preamplification plate. Fluidigm's 96.96 Dynamic ArrayTM (Fluidigm, Amsterdam, the Netherlands) technology was used for gene expression analyses by quantitative reverse transcription polymerase chain reaction (qRT-PCR, performed by Quintiles/Expression Analysis, Durham, NC)89. Standard TaqManTM Assays (Applied Biosystems/ThermoFisher Scientific, Foster City, CA) were used to assess the expression of 93 genes selected based on their selectivity and sensitivity to important hepatic receptors known to be modulated by environmental chemicals; importance in human hepatocyte functionality; and hepatotoxicity. […]
C#CCOS(=O)OC1CCCCC1Oc1ccc(C(C)(C)C)cc1 (stereo not given) was tested, and the AC50 was 26.4 µM (active).
With N#Cc1nn(-c2c(Cl)cc(C(F)(F)F)cc2Cl)c(N)c1S(=O)C(F)(F)F (stereo not given) the AC50 was 44.8 µM (active).
In the case of CC(C)Oc1cc(-n2nc(C(C)(C)C)oc2=O)c(Cl)cc1Cl, the AC50 is reported as 76.5 µM (active).
For CCCN(CCC)c1c([N+](=O)[O-])cc(S(N)(=O)=O)cc1[N+](=O)[O-], the outcome was “inactive” and the AC50 was 79.1 µM (active) and 78.9 µM (active).
With O=C(O)COc1nc(Cl)c(Cl)cc1Cl the outcome was “inactive”.
In the case of CCCC1COC(Cn2cncn2)(c2ccc(Cl)cc2Cl)O1 (stereo not given), the AC50 is reported as 59.5 µM (active).
For OC(c1ccc(Cl)cc1)(c1cncnc1)c1ccccc1Cl (stereo not given), the AC50 was 74.1 µM (active).
Oc1ccccc1-c1ccccc1 was tested, and the outcome was “inactive”.
In the case of CCCCNC(=O)OCC#CI, the outcome is reported as “inactive”.
For CN(C)C(=S)SSC(=S)N(C)C, the outcome was “inactive”.
For CON(C)C(=O)Nc1ccc(Cl)c(Cl)c1, the outcome was “inactive”.
In the case of COc1ccc(C(c2ccc(OC)cc2)C(Cl)(Cl)Cl)cc1, the AC50 is reported as 79.2 µM (active).
With CCOP(=S)(OCC)SCn1c(=O)oc2cc(Cl)ccc21 the outcome was “inactive”.
With N#Cc1cc(Br)c(O)c(Br)c1 the AC50 was 23.5 µM (active).
With C=CCC1=C(C)C(OC(=O)C2C(C=C(C)C)C2(C)C)CC1=O (stereo not given) the outcome was “inactive”.
For COC(=O)C(C)Oc1ccc(Oc2ccc(Cl)cc2Cl)cc1 (stereo not given), the outcome was “inactive”.
Cc1cc(Cl)ccc1OCC(=O)O was tested, and the outcome was “inactive”.
For Cc1ccc(-c2c(Cl)nc(C#N)n2S(=O)(=O)N(C)C)cc1, the AC50 was 27.4 µM (active).
With O=C(O)c1nc(Cl)ccc1Cl the outcome was “inactive”.
With CNC(=S)S the outcome was “inactive”.
In the case of O=C(Nc1ccccc1)Nc1ccnc(Cl)c1, the AC50 is reported as 76.8 µM (active).
For COC(=O)C=C(C)OP(=O)(OC)OC, the outcome was “inactive”.
In the case of CC1COC(Cn2cncn2)(c2ccc(Oc3ccc(Cl)cc3)cc2Cl)O1 (stereo not given), the AC50 is reported as 63.9 µM (active).
For CC(C)(C)c1ccc(CSc2cnn(C(C)(C)C)c(=O)c2Cl)cc1, the AC50 was 18.8 µM (active).
In the case of COc1nc(NC(C)C)nc(NC(C)C)n1, the outcome is reported as “inactive”.
With CCNc1nc(Cl)nc(NC(C)C)n1 the outcome was “inactive”.
For CCCCC(CC)COC(=O)c1ccccc1C(=O)OCC(CC)CCCC (stereo not given), the outcome was “inactive”.
In the case of CCON=C(CC)C1=C(O)CC(c2c(C)cc(C)cc2C)CC1=O (stereo not given), the outcome is reported as “inactive”.
With CCCCOC(=O)c1ccccc1C(=O)OCCCC the outcome was “inactive”.
With CNC(=O)ON=CC(C)(C)SC the outcome was “inactive”.
For CC(Oc1ccc(Cl)cc1Cl)C(=O)O (stereo not given), the outcome was “inactive”.
In the case of COP(N)(=O)SC (stereo not given), the outcome is reported as “inactive”.
CCOC(=O)C(Cl)Cc1cc(-n2nc(C)n(C(F)F)c2=O)c(F)cc1Cl (stereo not given) was tested, and the outcome was “inactive”.
In the case of COC(=O)N(OC)c1ccccc1COc1ccn(-c2ccc(Cl)cc2)n1, the AC50 is reported as 73.3 µM (active).
CCOc1cc(Oc2ccc(C(F)(F)F)cc2Cl)ccc1[N+](=O)[O-] was tested, and the outcome was “inactive”.
With COC(=O)c1ccccc1C(=O)OC the outcome was “inactive”.
In the case of CO/C=C(/C(=O)OC)c1ccccc1Oc1cc(Oc2ccccc2C#N)ncn1, the AC50 is reported as 78.4 µM (active) and 80.9 µM (active) and 86.7 µM (active).
In the case of N#CC(CCc1ccc(Cl)cc1)(Cn1cncn1)c1ccccc1 (stereo not given), the AC50 is reported as 81.9 µM (active).
In the case of Fc1ccc(Oc2ccnc3cc(Cl)cc(Cl)c23)cc1, the outcome is reported as “inactive”.
